A short description of experiment [1]: Cellular Toxicity (caspase-3) SHSY5Y (AID 657).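 Further: cells exposed to compound for 16 hours at 37 °C.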 The essentials:
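Luminescent caspase-3/7 readout (aminoluciferin release) in SH-SY5Y cells after 16 h compound exposure in complete medium. Activity scaled between DMSO basal and 10 uM staurosporine as 100%; concentration-response fitted to Hill equation for AC50.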

The nature of experiment [2]: Cellular Toxicity (caspase-3) BJ (AID 658).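 Further: cells exposed to compound for 16 hours; 0% = DMSO basal and 100% = 10 µM staurosporine.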 The procedure, abridged:
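Luminescent aminoluciferin-substrate cleavage reports caspase 3/7 activity in normal human BJ fibroblasts after 16 hr compound exposure at 37 °C. Normalized to DMSO (basal) and 10 uM staurosporine (100%); AC50 from Hill fit of concentration-response.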

Experiment [3] can be described thus: Cellular Toxicity (caspase-3) N2a (AID 665).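 Further: compound exposure lasted 16 h at 37 °C before readout.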 The essentials: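 N2a cells, 1500/well, 5 h settle at 37 °C; cpd 16 h, 37 °C; Caspase-Glo 3/7, 1 h RT; luminescence. Norm: DMSO = 0, 10 uM staurosporine = 100%. AC50, Hill fit.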
The nature of experiment [4]: Cellular Toxicity (caspase-3) Renal Proximal Tubule (AID 667).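 Further: cells exposed to compound for 16 hours at 37 °C before detection; 0% = DMSO basal and 100% = 10 µM staurosporine.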 The essentials:
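Luminescent caspase 3/7 signal from peptide-aminoluciferin cleavage measures apoptosis in freshly isolated rat kidney proximal tubule cells after 16 h compound exposure. Concentration-response data are normalized to DMSO and 10 uM staurosporine, and AC50 values come from Hill equation fits.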

Experiment [5] is described as follows: MultiTox-Fluor Cytotoxicity Assay - LYMP1-001 - Dead Cells (AID 946).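 Further: 0% = DMSO and 100% = tetraoctylammonium bromide.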 The essentials: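 In this qHTS, 15 uM tetraoctylammonium bromide defined 100% and DMSO defined basal activity. Lymphoblastoid cells (LYMP1-001, 2500 per well) received compound for 16 hr at 37 C before a fluorogenic dead-cell substrate readout at 485/520 nm.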
Experiment [6] in a line: Cell Viability - LYMP1-002 - Assay at 16 hr (AID 948).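 Further: 0% = DMSO alone and full effect = 92 µM tetraoctylammonium bromide.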 The essentials: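 LYMP1-002 human lymphoblastoid cells, 2500/well; 5 hr 37 C; cpd 16 hr 37 C; CellTiter-Glo 30 min RT; luminescence (ATP). Concentration-response, Hill-fit AC50. Pos ctrl tetraoctylammonium bromide.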
Experiment [7] in a line: MultiTox-Fluor Cytotoxicity Assay - LYMP1-003 - Dead Cells (AID 961).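 Further: 0% = DMSO and 100% = tetraoctylammonium bromide; nearly all actives have a fitted effect of over 70% in size.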 The essentials:
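Acute toxicity is scored as increased dead-cell protease activity in human lymphoblastoid LYMP1-003 cells after 16 h compound exposure in complete culture medium. Activity is normalized to DMSO basal and 15 uM tetraoctylammonium bromide as full response.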

The nature of experiment [8]: Cell Viability - LYMP1-003 - Assay at 24 hr (AID 963).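 Further: plate controls were DMSO only for no effect and tetraoctylammonium bromide positive control for full effect.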 The procedure, abridged: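 Cells seeded at 2500/well, 5 hr at 37 C; compounds added; 24 hr at 37 C; CellTiter-Glo added, 30 min room temperature; luminescence read. Decrease in ATP taken as cytotoxicity, AC50 from Hill modelling.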
Experiment [9] can be described thus: Cell Viability - LYMP2-003 (AID 965).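 Further: cells exposed to compounds for 24 h before reading; 0% = DMSO only and full effect = 92 µM tetraoctylammonium bromide; nearly all actives have a fitted effect of over 50% in size.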 The procedure, abridged:
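CellTiter-Glo luminescence (cellular ATP) after 24 h compound exposure at 37 C in complete medium; 2500 cells/well, 5 h settling beforehand. Concentration-response fitted to standard Hill equation for AC50. Tetraoctylammonium bromide served as positive control.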

Experiment [10] in a line: Cell Viability - LYMP2-013 (AID 970).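 Further: series mostly up to about 92 µM; 0% = DMSO only and full inhibition = tetraoctylammonium bromide control; nearly all actives have a fitted effect of over 55% in size.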 The procedure, abridged:
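qHTS; 2500 lymphoblastoid cells/well; 5 hr 37 C settle; cpd 24 hr 37 C; CellTiter-Glo, 30 min RT; luminescence. AC50 = Hill fit.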

Experiment [11] can be described thus: Cell Viability - LYMP2-008 (AID 980). Further: on the % scale 0 is the no-effect control and ±100 the full control effect; nearly all actives have a fitted effect of over 60% in size. The essentials:
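qHTS, human lymphoblastoid line, 2500 cells/well; 5 hr preincubation, 24 hr compound, 37 C. CellTiter-Glo ATP luminescence. AC50 via Hill equation. Tetraoctylammonium bromide positive control.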

Experiment [12] can be described thus: Cell Viability - LYMP2-012 (AID 982).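 Further: cellular ATP by luciferase luminescence where a drop means cytotoxicity; cells exposed to compound for one day before reading; 0% = DMSO only and full loss = 92 µM tetraoctylammonium bromide; nearly all actives have a fitted effect of over 55% in size.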
Experiment [13] can be described thus: Cell Viability - LYMP2-016 (AID 984).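 Further: cells exposed to compound for 24 hours at 37 °C; on the % scale 0 is the no-effect control and ±100 the full control effect; nearly all actives have a fitted effect of over 55% in size.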 The essentials: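 qHTS, 1536-well: 2500 LYMP2-016 cells/well, 5 hr 37 C, compound added, 24 hr 37 C, CellTiter-Glo 30 min RT, luminescence. Tetraoctylammonium bromide positive control. AC50 via Hill fit.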
A short description of experiment [14]: Cell Viability - LYMP1-002 - Assay at 24 hr (AID 993). Further: on the % scale 0 is the no-effect control and ±100 the full control effect. The essentials:
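Cells plated 2500/well, 5 hr 37 C; compounds added, 24 hr 37 C; CellTiter-Glo added, 30 min RT; luminescence read. Tetraoctylammonium bromide positive control. Hill-equation AC50.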

Experiment [15] is described as follows: Cell Viability - LYMP1-002 - Assay at 40 hr (AID 994).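 Further: 0% = DMSO only and full inhibition = 92 µM tetraoctylammonium bromide; nearly all actives have a fitted effect of over 60% in size.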 The essentials:
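Luminescent ATP signal served as the viability readout, with decreases taken as toxicity. Cells were treated with compounds across a concentration range for 40 hours at 37 C, and AC50 values came from standard Hill modeling.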

Experiment [16] can be described thus: qHTS Assay for Identification of Small Molecule Inducers of Hypoxia Response (AID 2120; active means well fitted curve in the direction sought with a large enough effect in the signal ratio, with a control signal flat, not every such curve was filed as active; the % refers to the signal ratio; further: 0% is about no effect). The procedure, abridged: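 ME-180 HRE-bla cells plated in Opti-MEM/0.5% dialyzed FBS, rested 4-5 h, then dosed with compound titrations by pin tool. After 17 h at 37 degrees C, CCF4 dye loaded 2.5 h at RT; 460/530 nm ratio gave %Activity and AC50.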
Background: Quantitative high-throughput screening tests each substance at several concentrations.

Experiment [17] has as its target Peroxisome proliferator-activated receptor alpha (Homo sapiens) (UniProt Q07869). Nature of the experiment: qHTS assay for small molecule agonists of the peroxisome proliferator-activated receptor alpha (PPARalpha) signaling pathway (AID 651778). Further: % of control where 0% means no effect. To be noted: PathHunter PPARalpha complementation, chemiluminescence, 6 h; stronger effect = higher value. The essentials: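 Cells plated at 2,000/well and held overnight at 37 C, 5% CO2, then compound added by pin tool for 6 hr; after PathHunter detection reagent and 60 min at room temperature, chemiluminescence from enzyme complementation was read.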

Experiment [18] is described as follows: qHTS assay for cell viability of HEK293 cells (AID 743288). Further: on the % scale 0 is the no-effect control and ±100 the full control effect; nearly all actives have a fitted effect of over 50% in size. Particulars: ATP luminescence (CellTiter-Glo), 18 h, stronger effect = lower value. The procedure, abridged: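 Environmental chemicals tested in qHTS format against parental HEK293 cells; 18 h treatment, 37 C; read-out ATP luminescence (CellTiter-Glo), 30 min RT development.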
Experiment [19] can be described thus: qHTS assay for cell viability of the p53RE-bla HCT-116 cell line (AID 743292). Further: nearly all actives have a fitted effect of over 55% in size. Further: potency means the concentration at half of the fitted maximal effect. The procedure, abridged: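 HCT-116 p53RE-bla cells seeded 4,000/well; 5 h at 37 C; compound (DMSO) added; 16 h at 37 C; CellTiter-Glo added, 30 min RT; luminescence read.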
Experiment [20] can be described thus: Cell Viability - LYMP2-019 (AID 973). The essentials:
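Luminescent ATP read-out (CellTiter-Glo, 30 min room temperature) served as the viability measure after 24 hr treatment of lymphoblastoid cells at 37 C. Concentration-response data were fitted to the Hill equation for AC50.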

The record followed here is PubChem BioAssay (NCATS).

Where “and” joins values, the source holds several entries; their conditions need not be identical. Equal values may be shown once. Unmarked numbers belong to inactive results. Results filed as inconclusive are left out. Calls of active or inactive are those of the source. Unless noted, the call rests on the fitted dose curve; in most records, active means well fitted curve in the direction sought with a large enough effect; inconclusive means small, poorly fitted or top-dose-only effect, or another doubt; inactive means no such curve, though single readings can be large; an effect the other way counts as inactive or inconclusive.

Peroxisome proliferator-activated receptor alpha (Homo sapiens), sequence (Q07869 whole entry, looked up): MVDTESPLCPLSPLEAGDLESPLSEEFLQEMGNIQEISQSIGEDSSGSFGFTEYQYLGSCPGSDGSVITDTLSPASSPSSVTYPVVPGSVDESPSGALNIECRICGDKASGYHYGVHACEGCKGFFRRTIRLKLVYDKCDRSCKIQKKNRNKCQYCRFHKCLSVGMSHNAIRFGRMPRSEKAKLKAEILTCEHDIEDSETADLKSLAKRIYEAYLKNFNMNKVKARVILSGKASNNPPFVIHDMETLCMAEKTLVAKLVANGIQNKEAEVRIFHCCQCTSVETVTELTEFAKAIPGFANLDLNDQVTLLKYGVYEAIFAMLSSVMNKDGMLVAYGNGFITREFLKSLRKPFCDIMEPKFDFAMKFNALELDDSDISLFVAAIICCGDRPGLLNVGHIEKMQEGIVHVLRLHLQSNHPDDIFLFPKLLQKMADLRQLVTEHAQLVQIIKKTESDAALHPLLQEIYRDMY

Take `c1ccc(P(c2ccccc2)c2ccccc2)cc1`: the outcome in [1], in [2], in experiment [3], in experiment [4], in experiment [5] and in experiment [6] was inactive. In addition, the outcome in [8] was inactive. Also, the Potency result in experiment [7], in [9], in experiment [10], in experiment [11], in [12] and in [13] was “inactive” in each case. For the same molecule, the Potency result in experiment [14], in experiment [15], in experiment [16] and in experiment [19] was “inactive” each time. Also, the max response was -4.42% in experiment [17] and -11.3% in experiment [18].
Regarding `Oc1ccc(Cl)c(Cl)c1Cl`, the molecule was classed as inactive in experiment [1], in [2], in experiment [3], in experiment [4], in [5] and in experiment [6]. In addition, the molecule was called inactive in experiment [8]. For the same molecule, the Potency result in [7], in experiment [9], in [10], in experiment [20], in experiment [11] and in experiment [12] was “inactive” in each case. Further, the Potency result in [13], in experiment [14], in experiment [15], in experiment [16] and in experiment [19] was “inactive” throughout. The figures for the max response in experiment [17] and in experiment [18] were 0.378% and -4.77%, respectively.
As for `Nc1cc(Cl)ccc1O`, the outcome in experiment [1], in [2], in [3], in experiment [4], in experiment [5] and in experiment [6] was inactive. The molecule was classed as inactive in experiment [8]. For the same molecule, the Potency entry in experiment [9], in experiment [10], in [20], in [11], in [12] and in experiment [13] was “inactive” in each case. The Potency result in experiment [14], in experiment [16] and in [19] was “inactive” in each case. The max response in experiment [17] was 0.902%; in experiment [18], -15.2%.
As for `Clc1ccc(C(c2ccccc2Cl)C(Cl)(Cl)Cl)cc1` (stereo not given), the result in [1], in experiment [2], in experiment [3], in experiment [4], in experiment [5] and in experiment [6] was inactive. Besides, the result in [8] was inactive. The Potency entry in experiment [7], in experiment [9], in [10], in experiment [20], in [11] and in experiment [13] was “inactive” in each case. Also, the Potency result in experiment [14], in experiment [15] and in experiment [16] was “inactive” throughout. Besides, in [17], the max response was 3.12%. Further, in [19], the Potency was 50.1 µM (active).
Take `CC(C)(C)OOC(=O)c1ccccc1`: the molecule was called inactive in [1], in [2], in [3], in [4], in [5] and in experiment [6]. In experiment [8], the call was inactive. In addition, the Potency entry in [7], in [9], in [10], in [20], in [11] and in [12] was “inactive” throughout. Besides, the Potency result in experiment [13], in experiment [14], in experiment [15], in experiment [16] and in experiment [19] was “inactive” throughout. In addition, the max response was -5.26% and -0.274% in experiment [17]; 7.08% and -4.29% in [18].
As to `Nn1cnnc1`, the call in experiment [1], in experiment [2], in [3], in experiment [4], in experiment [5] and in experiment [6] was inactive. Moreover, in [8], the molecule was classed as inactive. The Potency entry in experiment [7], in experiment [9], in [10], in experiment [20], in [11] and in [12] was “inactive” throughout. The Potency result in experiment [13], in experiment [14], in [15], in experiment [16] and in [19] was “inactive” in each case. Besides, the max response in experiment [17] is -0.452%; in experiment [18] it was -1.3%.
As for `CN(C)c1ccc(N=Nc2ccccc2)cc1`, the call in [1], in [2], in experiment [3], in experiment [4], in experiment [5] and in experiment [6] was inactive. Also, the molecule was called inactive in [8]. Further, the Potency entry in experiment [7], in [9], in [10], in experiment [20], in experiment [11] and in [12] was “inactive” throughout. Further, the Potency entry in [13], in experiment [14], in experiment [15], in experiment [16] and in [19] was “inactive” each time. For the same molecule, the max response is -12.4% in [17] and -8.55% in experiment [18].
Consider `C=C(Cl)CCl`, for which the molecule was classed as inactive in experiment [1], in experiment [2], in experiment [3], in [4], in [5] and in experiment [6]. Besides, the molecule was classed as inactive in experiment [8]. Moreover, the Potency result in [7], in experiment [9], in experiment [10], in experiment [20], in [11] and in experiment [12] was “inactive” each time. The Potency entry in [13], in experiment [14], in experiment [15], in [16] and in experiment [19] was “inactive” in each case. For the same molecule, the max response was -4.17% in experiment [17] and -2.76% in experiment [18].
